# Source: PubChem
# Sampled rows, rich in hits. Any-hit rate of the full collection: about 19%.
# TDP1 cell CPT – DT40-hTDP1 cell growth loss with CPT; chicken DT40 Tdp1-/-;hTDP1 cells + 20 nM CPT, ATP luminescence, 48 h; Potency, µM (series often up to 46.2 µM), inactives show top-dose activity change, negative = growth inhibition, hits mostly inhibitors; hit rate 12% among 420,000; further: potency means the concentration at half of the fitted maximal effect; on the % scale 0 is the no-effect control and ±100 the full control effect; nearly all actives have a fitted effect of over 55% in size
#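 Chicken DT40 Tdp1-/- cells stably complemented with human TDP1 were seeded at 400 cells/well in medium containing 20 nM camptothecin, exposed to pin-transferred compounds, and grown at 37 °C for at least 48 hr. Viability was read as ATP luminescence.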
# HepG2 viability – kills HepG2 cells in TGF-b inhibitor counter-screen | hit rate 0.76% among 410,000 | HepG2 CAGA-GFP viability, ATP luminescence, 18 h | Potency, µM (series often up to 46.1 µM), for inactives: at the highest dose activity change, negative = cytotoxicity, actives largely listed as cytotoxic; further: potency means the concentration at half of the fitted maximal effect
#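 CellTiter-Glo luminescence gave cytotoxicity after 18 hours at 37 degrees C. The cells were HepG2 CAGA-GFP in 1% FBS DMEM, stimulated with 500 pg/mL TGF-beta after compound addition. %Activity was normalised to no-cell wells (complete cell-killing) and DMSO (no toxicity), and curves were fitted and classified.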
# DT40 TDP1 no CPT – qHTS for Inhibitors of human tyrosyl-DNA phosphodiesterase 1 (TDP1): qHTS in cells in absence of CPT. Potency, µM (highest dose often 46.2 µM), for inactives: top-dose activity change, negative = growth inhibition, usual class: inhibitors. DT40 Tdp1-/- hTDP1 cells, no CPT, ATP luminescence, 48 h. hit rate 15% among 420,000; further: potency means the concentration at half of the fitted maximal effect; on the % scale 0 is the no-effect control and ±100 the full control effect; nearly all actives have a fitted effect of over 55% in size
#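 Luminescent ATP content (CellTiter-Glo) served as the growth readout. Knockout chicken DT40 cells expressing human TDP1 were exposed to compounds without camptothecin for a minimum 48 hr at 37 °C.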
# TGFb inhibitor – blocks TGF-b signaling; hit rate 1.2% among 410,000; Potency, µM (top dose mostly 46.1 µM), for the others: top-dose activity, negative = inhibition, hits mostly inhibitors; AID 588855; HepG2 CAGA-GFP TGF-b/SMAD3 reporter, GFP fluorescence, 18 h; TGF-beta stimulated, 500 pg/mL final; further: potency means the concentration at half of the fitted maximal effect; on the % scale 0 is the no-effect control and ±100 the full control effect; nearly all actives have a fitted effect of over 65% in size
#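 HEPG2 CAGA-GFP reporter cells (1000/well, DMEM with 1% FBS) received compounds, then recombinant TGF-beta at 500 pg/mL final for 18 hours at 37 degrees C. Per-cell GFP summed per well was normalised to unstimulated and stimulated DMSO controls before curve fitting.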
# TDP1 block – blocks human tyrosyl-DNA phosphodiesterase 1; Q9NUW8; AID 485290; Potency, µM (doses to about 130 µM), inactives show at the highest dose activity change, negative = inhibition, most hits filed as inhibitors; recombinant TDP1, AlphaScreen DNA substrate cleavage; hit rate 0.28% among 350,000; further: potency means the concentration at half of the fitted maximal effect; on the % scale 0 is the no-effect control and ±100 the full control effect; nearly all actives have a fitted effect of over 40% in size
# Target sequence (Q9NUW8 whole entry, looked up): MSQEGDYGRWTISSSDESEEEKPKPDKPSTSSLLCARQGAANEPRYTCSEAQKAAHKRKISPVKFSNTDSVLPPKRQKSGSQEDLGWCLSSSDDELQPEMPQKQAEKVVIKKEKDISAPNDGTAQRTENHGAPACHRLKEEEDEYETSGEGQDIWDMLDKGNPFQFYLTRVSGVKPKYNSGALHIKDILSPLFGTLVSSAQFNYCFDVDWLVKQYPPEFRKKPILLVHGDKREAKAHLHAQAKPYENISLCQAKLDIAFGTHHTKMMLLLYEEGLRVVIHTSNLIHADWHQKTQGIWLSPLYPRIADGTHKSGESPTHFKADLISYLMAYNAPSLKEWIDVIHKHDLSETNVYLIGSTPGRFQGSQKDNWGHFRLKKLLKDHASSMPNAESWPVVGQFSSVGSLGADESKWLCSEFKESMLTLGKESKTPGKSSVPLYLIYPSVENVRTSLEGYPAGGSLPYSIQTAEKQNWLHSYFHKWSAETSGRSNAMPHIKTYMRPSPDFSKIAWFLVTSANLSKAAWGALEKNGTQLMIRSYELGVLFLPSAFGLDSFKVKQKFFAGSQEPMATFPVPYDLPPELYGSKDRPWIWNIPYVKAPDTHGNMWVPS
#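 E. coli-derived human Tdp1, 1 nM final. Cpd preinc 15 min RT; substrate 15 nM final, 5 min RT; AS bead mix 10 ug/ml final, 10 min RT. Signal loss = tyrosine-FITC cleavage. No-enzyme wells = max signal.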
# IL-1B inflam inh – inhibitors of inflammasome signaling (IL-1 beta secretion) | THP-1 LPS/ATP IL-1B secretion, AlphaLISA, 16 h; hits give low values | activity change, % at 57.5 µM | hit rate 4.7% among 360,000 | AID 743279; in the data active means activity change below about -50%; inconclusive means mostly about -30% to -49%; further: on the % scale 0 is the no-effect control and ±100 the full control effect
#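 Secreted IL-1B measured by AlphaLISA bead assay after 16 h compound exposure of THP-1 cells; compounds (final up to 57.5 uM) added 1 h before LPS (250 ng/mL) and ATP (1.25 mM) stimulation; lower signal means less secretion.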
# Numbers without * were called inactive; i = inactive; ? = inconclusive; nt = no result shown; ! = not confirmed by another sample; [ ] = remark or other dose. Unless noted, the call rests on the fitted dose curve; in most records, active means well fitted curve in the direction sought with a large enough effect; inconclusive means small, poorly fitted or top-dose-only effect, or another doubt; inactive means no such curve, though single readings can be large; an effect the other way counts as inactive or inconclusive.
SMILES,TDP1 cell CPT,HepG2 viability,DT40 TDP1 no CPT,TGFb inhibitor,TDP1 block,IL-1B inflam inh
COc1ccc(-n2cc3ccc([N+](=O)[O-])cc3n2)cc1,?,-20%,29µM*,-20%,nt,-5
O=C(NC1CCN(C(=O)c2cccc([N+](=O)[O-])c2)CC1)c1ccccc1,-1%,12%,-19%,3%,nt,30
CC(C)CCn1c(/C=C/c2ccccc2)nc2ccccc21,16µM*,10µM*,12µM*,?,nt,nt
O=S(=O)(c1ccc(SCc2ccccc2F)nc1)N1CCCC1,-25%,-27%,-6%,-15%,-12%,10
C[C@H](CO)N1C[C@H](C)[C@@H](CN(C)S(=O)(=O)c2ccccc2)Oc2c(NC(=O)c3ccncc3)cccc2C1=O,-11%,-6%,-3%,3%,2%,-10
CC1CCC(Nc2ncnc3onc(-c4ccc(Cl)cc4)c23)CC1 (stereo not drawn),?,2%,?,13%,3%,nt
O=C1CCCC(=O)N1c1ccc(N2CCOCC2)c([N+](=O)[O-])c1,-8%,-14%,1%,-6%,-5%,42
CN1/C(=C\C(=O)CSc2nnc(N)s2)C(C)(C)c2ccccc21,?,-14%,21µM*,0%,3%,-7
COc1ccc(NC2=CC(=O)CC(c3ccccc3)C2)c(OC)c1 (stereo not drawn),4.1µM*,-15%,3.3µM*,?,0%,-11
O=C(c1cnn2c(C(F)F)cc(-c3ccccc3)nc12)N1CCN(Cc2ccc3c(c2)OCO3)CC1,?,0%,26µM*,?,7%,i
COc1ccc(C(C)=O)cc1CN1C(=O)C(C)ON=C1c1ncccc1C (stereo not drawn),-11%,11%,10%,7%,nt,-24
Cc1ccc(NC(=O)c2sc3ncn(CC(=O)N4CCN(c5ccccn5)CC4)c(=O)c3c2C)cc1Cl,?,-62%,15µM*,?,4%,17
O=C(NC1CCCC1)c1ccc2c(c1)N(Cc1c(F)cccc1Cl)C(=O)c1ccccc1S2,16µM*,2%,16µM*,0%,0%,nt
Oc1ccccc1N=Cc1c(O)ccc2oc3c(c12)CCCC3,?,-121%,?,13µM*,3%,26
CCN(Cc1ccccc1)c1ccc(/C=C/c2nccc3ccccc23)cc1,13µM*,-13%,?,0%,nt,nt
CCOc1ccc(CNC(=O)Cc2ccc(NC(=O)N3CCCCc4ccccc43)cc2)cc1OC,?,-16%,?,-18%,7%,nt
C=CCn1c(SCc2c(C(=O)OC)sc(N)c2C(=O)OC)nnc1-c1ccc(Br)cc1,?,-14%,18µM*,?,-2%,-10
c1ccc(-c2cccc(N3CCCC4(CCNCC4)C3)c2)cc1,12µM*,nt,21µM*,nt,nt,nt
CCCN(CC(=O)Nc1ccccc1C)C(=O)C1CCN(S(=O)(=O)c2ccccc2C(F)(F)F)CC1,-21%,7%,-30%,-4%,0%,-2
Cc1cccc(N2CCN(C(=O)c3cc(COc4ccc(F)c(F)c4)on3)CC2)n1,3%,-2%,1%,10%,-7%,9
CN1c2ccsc2C(O)=C(C(=O)Nc2ccccc2)S1(=O)=O,?,-12%,?,0%,0%,13
CCn1cc(/C=N\NC(=O)c2ccc3c(c2)c(C)c(C)n3Cc2ccccc2)c(C)n1,13µM*,-7%,16µM*,-8%,8%,-13
O/N=C/c1cccc[n+]1CCCCCC[n+]1ccccc1/C=N/O,4%,0%,14%,10%,3%,-6
Cc1occc1-c1nnc(SCC(=O)NCCc2ccccc2)n1Cc1ccccc1,?,-5%,21µM*,-21%,8%,?
